Reference: PubChem BioAssay
Activity calls are given as the source filed them.

Experiments:
[1] = system: Plasmodium falciparum Sir2 (PF13_0152, Sir2A); experiment: pfSir2 binders on small-molecule microarrays, primary screen, biochemical, small-molecule microarray, 635 nm fluorescence (AID 1098); conditions: small-molecule microarray binding, fluorescence 635 nm; higher = more signal;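 further: score merges spot fluorescence intensity with its signal-to-noise ratio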
[2] = small-molecule microarray binders of probe aDKK1, primary screen, biochemical, biotinylated probe, 635/667 nm fluorescence (AID 1099); conditions: higher = more signal;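 further: score merges 667nm spot fluorescence with signal to noise across triplicate slides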
[3] = small-molecule microarray binders of probe aCHRDL2, primary screen, biochemical, biotinylated probe, 635/667 nm fluorescence (AID 1100); conditions: higher = more signal
[4] = splicing luciferase reporter signal modulators, primary screen, spliceosome inhibition project, cell-based, HEK293, splice +/- reporter (AID 1101); conditions: luminescence, 24 h, higher = more signal, called active from +8 up or from −8 down;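 further: HEK293 cells carrying a splicing-competent luciferase reporter gene; test concentration not given here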
[5] = target: Fibroblast growth factor 10 (Homo sapiens) (UniProt O15520); experiment: FGF10 binders on small-molecule microarrays, primary screen, biochemical, small-molecule microarray, 635 nm fluorescence (AID 1102); conditions: FGF10 binding, fluorescence 635 nm, higher = more signal
Chain of Fibroblast growth factor 10 (Homo sapiens) (O15520 whole entry, looked up): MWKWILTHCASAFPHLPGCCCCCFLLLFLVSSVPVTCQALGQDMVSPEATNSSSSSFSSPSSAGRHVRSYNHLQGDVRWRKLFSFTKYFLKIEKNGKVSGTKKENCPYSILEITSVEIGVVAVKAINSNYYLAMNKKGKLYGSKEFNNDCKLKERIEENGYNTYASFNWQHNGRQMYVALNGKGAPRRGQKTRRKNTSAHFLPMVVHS

[6] = system: glycogen synthase kinase-3 (GSK3A per assay name; protocol says GSK3B); experiment: GSK3 binders on small-molecule microarrays, primary screen, biochemical, small-molecule microarray, 635 nm fluorescence, GSK3A (AID 1103); conditions: small-molecule microarray binding, fluorescence 635 nm; higher = more signal; further: the record names both GSK3A and GSK3B
[7] = target: Epidermal growth factor receptor (Homo sapiens) (UniProt P00533); experiment: EGFR binders on small-molecule microarrays, primary screen, biochemical, small-molecule microarray, 635 nm fluorescence (AID 1104); conditions: EGFR binding, higher = more signal;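 further: score merges 667 nm emission intensity with spot signal to noise over triplicate slides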
Chain of Epidermal growth factor receptor (Homo sapiens) (P00533 whole entry, looked up): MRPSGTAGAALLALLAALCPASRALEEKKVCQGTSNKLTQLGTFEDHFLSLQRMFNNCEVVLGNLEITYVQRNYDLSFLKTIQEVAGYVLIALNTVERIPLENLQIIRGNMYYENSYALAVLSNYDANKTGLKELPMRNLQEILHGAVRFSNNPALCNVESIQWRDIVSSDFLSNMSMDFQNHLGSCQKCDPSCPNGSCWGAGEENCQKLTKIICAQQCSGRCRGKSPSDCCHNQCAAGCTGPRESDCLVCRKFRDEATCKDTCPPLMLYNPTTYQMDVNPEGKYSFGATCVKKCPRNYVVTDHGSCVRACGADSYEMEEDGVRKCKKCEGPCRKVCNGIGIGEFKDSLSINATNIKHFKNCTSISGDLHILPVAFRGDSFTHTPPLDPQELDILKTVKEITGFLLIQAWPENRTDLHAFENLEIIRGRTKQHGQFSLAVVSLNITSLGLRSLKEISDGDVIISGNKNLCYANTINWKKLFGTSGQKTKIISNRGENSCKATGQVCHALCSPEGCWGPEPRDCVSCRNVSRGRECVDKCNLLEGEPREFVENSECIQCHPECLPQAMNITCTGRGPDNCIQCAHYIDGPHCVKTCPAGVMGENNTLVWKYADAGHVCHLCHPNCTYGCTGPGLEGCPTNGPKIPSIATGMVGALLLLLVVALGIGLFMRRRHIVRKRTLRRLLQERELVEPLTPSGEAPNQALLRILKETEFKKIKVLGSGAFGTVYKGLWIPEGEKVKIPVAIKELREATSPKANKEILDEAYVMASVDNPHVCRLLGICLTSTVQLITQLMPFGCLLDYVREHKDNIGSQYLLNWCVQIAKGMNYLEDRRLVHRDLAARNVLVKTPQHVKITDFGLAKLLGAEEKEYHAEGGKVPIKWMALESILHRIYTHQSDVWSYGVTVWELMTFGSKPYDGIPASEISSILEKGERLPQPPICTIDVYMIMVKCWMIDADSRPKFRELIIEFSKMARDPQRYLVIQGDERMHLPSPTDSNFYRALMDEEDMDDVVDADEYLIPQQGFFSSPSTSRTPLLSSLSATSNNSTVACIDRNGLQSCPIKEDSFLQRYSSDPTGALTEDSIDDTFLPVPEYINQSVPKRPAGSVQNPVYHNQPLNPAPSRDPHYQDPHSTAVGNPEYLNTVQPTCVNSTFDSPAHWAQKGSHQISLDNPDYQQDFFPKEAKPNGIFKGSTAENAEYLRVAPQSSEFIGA

[8] = target: Follistatin-related protein 3 (Homo sapiens) (UniProt O95633); experiment: FSTL3 binders on small-molecule microarrays, primary screen, biochemical, small-molecule microarray, 635 nm fluorescence (AID 1105); conditions: FSTL3 binding, higher = more signal;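 further: score merges emission near 667 nm and signal to noise per printed spot across three slides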
Chain of Follistatin-related protein 3 (Homo sapiens) (O95633 whole entry, looked up): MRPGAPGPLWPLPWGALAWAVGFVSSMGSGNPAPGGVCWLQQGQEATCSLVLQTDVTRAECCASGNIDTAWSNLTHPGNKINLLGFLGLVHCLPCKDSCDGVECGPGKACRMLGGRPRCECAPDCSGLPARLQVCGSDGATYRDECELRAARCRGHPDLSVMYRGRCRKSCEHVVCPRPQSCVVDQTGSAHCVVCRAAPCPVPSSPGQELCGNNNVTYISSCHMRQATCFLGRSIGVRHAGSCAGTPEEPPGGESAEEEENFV

[9] = target: Dickkopf-related protein 1 (Homo sapiens) (UniProt O94907); experiment: DKK1 binders on small-molecule microarrays, primary screen, biochemical, small-molecule microarray, 635 nm fluorescence scan (AID 1106); conditions: DKK1 binding, higher = more signal;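 further: score merges emission near 667 nm with signal to noise over three replicate slides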
Chain of Dickkopf-related protein 1 (Homo sapiens) (O94907 whole entry, looked up): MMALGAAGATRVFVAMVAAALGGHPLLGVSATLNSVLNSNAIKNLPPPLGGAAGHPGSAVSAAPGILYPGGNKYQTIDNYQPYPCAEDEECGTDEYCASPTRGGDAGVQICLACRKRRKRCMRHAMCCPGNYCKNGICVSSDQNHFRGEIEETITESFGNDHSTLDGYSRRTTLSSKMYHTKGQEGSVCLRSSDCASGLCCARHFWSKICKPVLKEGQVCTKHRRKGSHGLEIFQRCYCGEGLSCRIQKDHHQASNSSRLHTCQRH

[10] = system: Inhibin beta A chain (activin A); experiment: INHBA (activin A) binders on microarrays, primary screen, biochemical, small-molecule microarray, 635 nm fluorescence scan (AID 1107); conditions: small-molecule microarray binding, higher = more signal;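 further: mouse activin A protein probed at 4.33 µg/mL on printed slides; score merges bound-protein fluorescence near 667 nm with spot signal-to-noise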
[11] = system: Human papillomavirus type 1a protein E7 (residues 44-93); experiment: HPV1a E7 fragment binders on microarrays, primary screen, biochemical, small-molecule microarray, residues 44-93, 635 nm fluorescence (AID 1108); conditions: small-molecule microarray binding, fluorescence 635 nm; higher = more signal;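 further: E7 fragment applied at 1 µg/mL in TBST for 1 h at 4 C; score combines spot fluorescence with its signal to noise ratio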
[12] = modulators of HCV replicon luciferase signal, primary screen, HCV replication inhibitor project, Huh7 cells, luciferase reporter (AID 1109); conditions: 48 h, higher = more signal;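 further: huh7 hepatoma cells harbouring a luciferase neomycin HCV replicon reporter; luciferase luminescence as measure of HCV replicon replication; test concentration not given here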
[13] = target: Left-right determination factor 2 (Homo sapiens) (UniProt O00292); experiment: LEFTY2 binders on small-molecule microarrays, primary screen, biochemical, small-molecule microarray, 635 nm fluorescence scan (AID 1110); conditions: LEFTY2 binding, higher = more signal
Chain of Left-right determination factor 2 (Homo sapiens) (O00292 whole entry, looked up): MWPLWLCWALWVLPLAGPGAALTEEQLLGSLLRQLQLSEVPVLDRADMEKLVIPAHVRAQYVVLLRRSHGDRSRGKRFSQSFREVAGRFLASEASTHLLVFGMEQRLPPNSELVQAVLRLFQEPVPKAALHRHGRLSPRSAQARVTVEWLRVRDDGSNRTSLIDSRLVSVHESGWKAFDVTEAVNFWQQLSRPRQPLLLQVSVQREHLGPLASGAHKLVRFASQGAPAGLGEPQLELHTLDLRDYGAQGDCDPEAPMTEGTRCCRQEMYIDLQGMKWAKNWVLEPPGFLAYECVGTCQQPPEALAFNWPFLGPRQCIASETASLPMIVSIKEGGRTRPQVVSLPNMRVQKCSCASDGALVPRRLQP

[14] = target: Calmodulin-1 (Homo sapiens) (UniProt P0DP23); experiment: CALM1 binders on microarrays, EGTA buffer, profiling panel, biochemical, small-molecule microarray, Cy5-labelled CALM1 (AID 1111); conditions: Cy5-CALM1 binding fluorescence, higher = more signal;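 further: labelled calmodulin applied in Tris saline Tween buffer holding calcium plus EGTA and DTT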
[15] = target: Calmodulin-1 (Homo sapiens) (UniProt P0DP23); experiment: calcium-bound CALM1 binders on microarrays, profiling panel, artefact control for SMM control-protein annotation, biochemical, small-molecule microarray, Cy5-labelled CALM1, plus calcium (AID 1112); conditions: Cy5-CALM1 binding fluorescence, higher = more signal;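 further: score merges spot fluorescence with signal to noise from triplicate slides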
[16] = small-molecule microarray binders of probe aWnt5a, primary screen, biochemical, biotinylated probe, 635/667 nm fluorescence (AID 1113); conditions: higher = more signal;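 further: score merges 667 nm fluorescence intensity with signal-to-noise per printed feature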
[17] = small-molecule microarray binders of probe aShh, primary screen, biochemical, biotinylated probe, 635/667 nm fluorescence (AID 1114); conditions: higher = more signal;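 further: probe is biotin-labelled aShh protein from a stem cell growth factor screen; measures binding of labelled protein to compounds printed on the slide; score merges feature fluorescence at 667 nm with signal-to-noise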
[18] = small-molecule microarray binders of probe aNog, primary screen, biochemical, biotinylated probe, 635/667 nm fluorescence (AID 1115); conditions: higher = more signal;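 further: probe is biotinylated aNog protein used at 0.15 µg/mL for 1 h at 4 C; z-score combines 667 nm fluorescence of each spot with its signal to noise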
[19] = target: Torsin-1A-interacting protein 1 (Homo sapiens) (UniProt Q5JTV8); experiment: LAP1 binders from COS7 cell lysate, primary screen, small-molecule microarray, 635/667 nm fluorescence (AID 1116); conditions: COS7-hLAP1 lysate binding, 635 nm fluorescence, higher = more signal
Chain of Torsin-1A-interacting protein 1 (Homo sapiens) (Q5JTV8 whole entry, looked up): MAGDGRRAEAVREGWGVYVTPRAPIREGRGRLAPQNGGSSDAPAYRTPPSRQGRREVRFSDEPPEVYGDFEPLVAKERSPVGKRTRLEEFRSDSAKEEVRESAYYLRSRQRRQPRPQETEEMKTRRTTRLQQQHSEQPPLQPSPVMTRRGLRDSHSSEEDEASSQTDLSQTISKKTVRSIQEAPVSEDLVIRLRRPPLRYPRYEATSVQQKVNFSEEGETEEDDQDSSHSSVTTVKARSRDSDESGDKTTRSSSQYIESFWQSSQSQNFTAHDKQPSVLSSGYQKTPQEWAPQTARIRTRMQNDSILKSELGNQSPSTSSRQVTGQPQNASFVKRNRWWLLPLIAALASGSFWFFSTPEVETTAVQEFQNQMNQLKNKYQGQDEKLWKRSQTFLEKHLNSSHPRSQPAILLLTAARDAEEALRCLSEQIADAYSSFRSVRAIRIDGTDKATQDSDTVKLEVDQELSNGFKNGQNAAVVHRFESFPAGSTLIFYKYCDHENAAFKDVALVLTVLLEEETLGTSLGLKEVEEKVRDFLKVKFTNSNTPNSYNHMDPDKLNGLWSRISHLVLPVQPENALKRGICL

[20] = target: Alpha-bungarotoxin (Bungarus multicinctus) (UniProt P60615); experiment: alpha-bungarotoxin binders on microarray, profiling panel, artefact control for SMM control protein annotation, biochemical, small-molecule microarray, Alexa647 label, 635/667 nm fluorescence (AID 1117); conditions: alpha-BTX-A647 binding fluorescence, higher = more signal
Chain of Alpha-bungarotoxin (Bungarus multicinctus) (P60615 whole entry, looked up): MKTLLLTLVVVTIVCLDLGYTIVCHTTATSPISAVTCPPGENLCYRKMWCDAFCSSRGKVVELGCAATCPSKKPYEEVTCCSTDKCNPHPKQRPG

Row | SMILES | composite z-score [1] | composite z-score [2] | composite z-score [3] | z-score [4] | composite z-score [5] | composite z-score [6] | composite z-score [7] | composite z-score [8] | composite z-score [9] | composite z-score [10] | composite z-score [11] | z-score [12] | composite z-score [13] | composite z-score [14] | composite z-score [15] | composite z-score [16] | composite z-score [17] | composite z-score [18] | composite z-score [19] | composite z-score [20]
1 | COC(=O)[C@@]1(Cc2ccc(F)cc2)[C@H]2c3cc(C(=O)N(C)C)n(Cc4nc5ccccc5[nH]4)c3C[C@H]2CN1C(=O)c1ccccc1 | 1.62 | 0.69 | 0.969 | -1.62 (inactive) | 0.63 | -0.136 | 0.314 | 0.296 | -0.419 | 0.538 | 1.32 | -0.494 | -0.423 | 1.42 | 0.114 | 0.178 | 0.603 | 0.485 | 0.778 | 0.324
2 | COc1ccc(C(=O)Nc2ccc(CN3C(=O)[C@@]4(O[C@@H](CC(=O)N5CCC[C@H]5CO)[C@H]([Si](C)(C)c5ccc(OC)cc5)[C@H]4C)c4ccccc43)cc2)cc1 | 1.4 | -0.143 | -0.0233 | -0.681 (inactive) | 1.38 | 1.29 | 1.02 | 1.44 | 1.14 | 0.715 | 0.825 | -2.19 | 1.13 | 0.11 | -0.654 | -0.0643 | 0.0639 | -0.0503 | 1.01 | 1.12
3 | C=CCNC(=O)[C@@H]1[C@H]2C(=O)O[C@H](c3ccccc3)[C@H](c3ccccc3)N2[C@H](c2ccccc2OCCO)[C@@]12C(=O)N(C(=O)OCCOC)c1ccc(C#CCNC(N)=O)cc12 | 1.43 | 0.0834 | 0.447 | -0.938 (inactive) | 0.738 | 0.581 | 0.444 | 0.921 | -0.0253 | 0.38 | 1.36 | -1.19 | 0.213 | 1.58 | 0.27 | -0.0196 | -0.739 | 0.658 | 0.96 | 1.76
4 | CCCC[C@@H]1C[C@H]1[C@@H](NC(=O)c1ccco1)c1ccc(C(=O)OC)cc1 | -0.433 | 0.0294 | 0.838 | 0.965 (inactive) | 0.0373 | -1.09 | -0.643 | -0.76 | -0.633 | 0.807 | 0.0703 | -1.07 | -0.423 | 0.0927 | 0.555 | -0.027 | -0.217 | -0.261 | -0.392 | -0.335
5 | C[C@@]1([C@@H](NC(=O)c2ccccc2)c2ccc(-c3ccccc3)cc2)C[C@H]1C1CCCCC1 | -0.443 | 1.18 | 1.26 | 0.665 (inactive) | -0.145 | -0.82 | -0.573 | -0.503 | -0.932 | 1.09 | -0.752 | 0.602 | -0.535 | 1.32 | 1.19 | -0.006 | -0.353 | 0.18 | 0.294 | -0.272
6 | CC(C)(C)OC(=O)CC[C@@]1(C(=O)NCCN2CCOCC2)N=C(c2ccc(OCCCO)cc2)O[C@@H]1c1ccccc1N=[N+]=[N-] | 0.739 | 1.04 | 1.21 | -0.744 (inactive) | 1.1 | 0.0778 | 0.0224 | 1.06 | 0.0741 | 1.24 | 1.32 | -0.291 | 0.609 | 0.147 | 0.0196 | 0.108 | 0.171 | 0.991 | 0.694 | 0.783
7 | COc1ccc(C(O)C2C=CC3C(=O)N(c4ccccc4)C(=O)C3N2Nc2ccc(C(C)C)cc2)cc1OCc1ccccc1 (stereo not given) | 1.5 | 1.17 | 1.27 | -0.00529 (inactive) | 0.889 | 1.27 | 0.207 | 1.29 | -0.213 | 0.521 | 0.473 | -0.264 | 0.346 | 2.13 | 0.682 | 0.145 | -0.0375 | 0.299 | 0.598 | 2.07
8 | CN1C2C=C(CCCO)C(C3C(=O)N(C(N)=O)C(=O)C32)C1c1ccc(CN2CCCC2)cc1 (stereo not given) | -0.323 | -0.284 | -0.257 | -0.0848 (inactive) | -0.367 | -0.563 | -0.376 | -0.658 | -0.544 | -0.751 | 0.138 | -0.149 | -0.943 | -0.224 | 0.0344 | -0.243 | 0.0278 | -0.328 | 0.0727 | 0.236
9 | C=CCOC(=O)[C@@H]1[C@H]2C(=O)O[C@H](c3ccccc3)[C@H](c3ccccc3)N2[C@H](c2ccc(OCCOC(=O)[C@@H]3C[C@@H]4C(=O)N[C@@H](CCCCN(C)C)C(=O)N4[C@@H]3c3ccc(O)cc3)cc2)[C@@]12C(=O)Nc1ccc(I)cc12 | 1.14 | -0.0242 | 0.0749 | -0.0143 (inactive) | 0.767 | 1.13 | 1.01 | 1.04 | 1.11 | 0.347 | 1.34 | -2.84 | 0.696 | 0.846 | -0.0759 | -0.0927 | 0.432 | -0.12 | 0.454 | 0.78
10 | CN1C(=O)C2C=CC(C(O)c3ccc(I)cc3)N(N3CCCCC3)C2C1=O (stereo not given) | 1.36 | 0.382 | 1.21 | 1.18 (inactive) | 1.07 | 0.354 | 0.396 | 1.34 | -0.147 | 0.72 | 1.43 | -0.435 | 0.0759 | 1.64 | 0.219 | 0.0599 | 0.184 | 1.34 | 1.19 | 1.22
11 | CC(C)(C)OC(=O)CC[C@]12N=C(c3ccc(OCCCO)cc3)O[C@H]1c1ccccc1N(CCS(=O)(=O)c1ccccc1)C2=O | 1.17 | 0.438 | 0.52 | 0.0112 (inactive) | 0.905 | 1.23 | 0.545 | 0.975 | 0.445 | 0.924 | 1.39 | -0.664 | 0.497 | 0.234 | -0.353 | 0.0706 | 0.287 | -0.344 | 0.751 | 1.41
12 | COc1ccc(C(O)C2C=CC3C(=O)NC(=O)C3N2Nc2ccccn2)cc1 (stereo not given) | 0.948 | 0.422 | 0.267 | 0.706 (inactive) | 0.257 | -0.0877 | 0.686 | 0.304 | 0.645 | 0.371 | -1.08 | 0.824 | 0.494 | -1.3 | -0.498 | 0.0158 | -0.106 | 0.0861 | 0.658 | -0.0568
13 | CCOC(=O)[C@H]1C/C=C/C[C@H](C(=O)OCC)C(=O)O[C@H]2[C@@H](OC)O[C@H](CO)[C@@H](OC(=O)Nc3ccc(C#N)cc3)[C@@H]2OC1=O | 0.859 | -0.114 | 0.0682 | -2.6 (inactive) | 0.322 | -0.0841 | -0.226 | 0.413 | -0.255 | 0.189 | -0.324 | -3.6 | -0.0147 | 0.917 | 0.148 | -0.124 | 0.0062 | -0.113 | 1.63 | -0.253
